# Results published in the supplement of paper PMC11732987, “Enantioselective OTUD7B fragment discovery through chemoproteomics screening and high-throughput optimisation” (Communications Chemistry, 2025).
# A number with no mark means an inactive call.
# What was measured:
# Experiment in all cases: log2 ratio of Biotin-Ahx-Ub-VS probe labelling (fragment/DMSO); higher = less target engagement (more negative = stronger competition), active = hit call of the paper (q ≤ 0.05, log2 ratio ≤ -1)
# Settings in all cases: compound concentration: 200 uM; treatment time: 3 h
# OTUD6B = molecular target: T1, OTUD6B (UniProt Q8N6M0)
# T1 sequence (whole entry): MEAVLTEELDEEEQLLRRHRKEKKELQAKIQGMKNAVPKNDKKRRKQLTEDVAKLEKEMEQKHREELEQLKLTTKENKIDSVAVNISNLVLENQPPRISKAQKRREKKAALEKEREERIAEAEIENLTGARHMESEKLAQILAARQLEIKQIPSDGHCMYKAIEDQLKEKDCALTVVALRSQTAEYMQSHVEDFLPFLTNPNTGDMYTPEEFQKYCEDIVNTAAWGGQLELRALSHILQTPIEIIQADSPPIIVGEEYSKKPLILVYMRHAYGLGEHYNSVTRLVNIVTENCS
# How it was run: (§1)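 HEK293T lysate (495 µg per sample, in Tris/CHAPS/IGEPAL buffer with protease inhibitors) was treated in triplicate with fragment at 200 µM or with DMSO for 3 h. It was then treated with Biotin-Ahx-Ub-VS (0.5 µM final) for 1 h. Labelled DUBs were NeutrAvidin-enriched, digested with LysC and trypsin, and run by diaPASEF LC-MS/MS. Spectronaut label-free quantities were global-median-normalised. Values are average log2 ratios fragment/DMSO by unpaired t-test, using proteins with ≥2 unique peptides.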
# OTUD7B = molecular target: T2, OTUD7B (UniProt Q6GQQ9)
# T2 sequence (whole entry): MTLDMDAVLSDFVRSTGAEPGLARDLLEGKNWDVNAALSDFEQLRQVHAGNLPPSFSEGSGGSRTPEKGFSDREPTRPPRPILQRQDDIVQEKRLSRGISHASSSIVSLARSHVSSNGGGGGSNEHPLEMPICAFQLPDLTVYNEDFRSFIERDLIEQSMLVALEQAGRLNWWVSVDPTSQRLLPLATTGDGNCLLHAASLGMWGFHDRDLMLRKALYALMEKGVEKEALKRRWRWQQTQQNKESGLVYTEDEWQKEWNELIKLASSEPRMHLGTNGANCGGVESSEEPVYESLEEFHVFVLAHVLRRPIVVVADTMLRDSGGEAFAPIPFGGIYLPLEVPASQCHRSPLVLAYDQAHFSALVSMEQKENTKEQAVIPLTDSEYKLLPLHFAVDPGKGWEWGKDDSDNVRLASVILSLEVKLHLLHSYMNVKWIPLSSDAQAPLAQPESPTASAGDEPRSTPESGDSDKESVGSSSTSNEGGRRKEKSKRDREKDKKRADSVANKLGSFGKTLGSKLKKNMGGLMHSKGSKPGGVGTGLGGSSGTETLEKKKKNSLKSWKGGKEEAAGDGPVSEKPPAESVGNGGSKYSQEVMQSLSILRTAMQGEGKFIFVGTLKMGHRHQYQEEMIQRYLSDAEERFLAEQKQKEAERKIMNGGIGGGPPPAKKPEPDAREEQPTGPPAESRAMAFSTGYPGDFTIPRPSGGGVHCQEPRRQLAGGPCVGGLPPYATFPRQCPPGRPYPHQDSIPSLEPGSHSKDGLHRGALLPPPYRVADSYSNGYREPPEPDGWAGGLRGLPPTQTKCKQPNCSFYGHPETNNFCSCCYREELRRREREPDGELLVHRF
# How it was run: as §1
# PRPF8 = PRPF8 (UniProt Q6P2Q9)
# How it was run: as §1
# PSMD7 = molecular target: T3, PSMD7 (UniProt P51665)
# T3 sequence (whole entry): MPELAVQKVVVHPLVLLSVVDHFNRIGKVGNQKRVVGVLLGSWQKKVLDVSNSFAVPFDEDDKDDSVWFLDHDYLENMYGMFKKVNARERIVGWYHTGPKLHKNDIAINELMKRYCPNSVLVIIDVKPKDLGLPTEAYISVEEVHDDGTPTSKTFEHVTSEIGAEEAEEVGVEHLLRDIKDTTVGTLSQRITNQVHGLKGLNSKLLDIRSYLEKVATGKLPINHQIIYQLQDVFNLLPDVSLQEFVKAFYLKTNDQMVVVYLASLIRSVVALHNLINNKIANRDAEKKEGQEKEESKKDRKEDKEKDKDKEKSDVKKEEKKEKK
# How it was run: as §1
# UCHL1 = UCHL1 (UniProt P09936)
# Sequence of UCHL1 (P09936 whole entry, looked up): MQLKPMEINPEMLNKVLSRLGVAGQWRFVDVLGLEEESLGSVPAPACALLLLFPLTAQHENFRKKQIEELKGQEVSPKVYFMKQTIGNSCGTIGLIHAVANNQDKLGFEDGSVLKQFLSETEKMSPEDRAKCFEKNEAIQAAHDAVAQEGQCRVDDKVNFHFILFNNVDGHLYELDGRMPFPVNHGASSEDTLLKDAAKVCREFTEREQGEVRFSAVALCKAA
# How it was run: as §1
# UCHL3 = molecular target: T4, UCHL3 (UniProt P15374)
# T4 sequence (whole entry): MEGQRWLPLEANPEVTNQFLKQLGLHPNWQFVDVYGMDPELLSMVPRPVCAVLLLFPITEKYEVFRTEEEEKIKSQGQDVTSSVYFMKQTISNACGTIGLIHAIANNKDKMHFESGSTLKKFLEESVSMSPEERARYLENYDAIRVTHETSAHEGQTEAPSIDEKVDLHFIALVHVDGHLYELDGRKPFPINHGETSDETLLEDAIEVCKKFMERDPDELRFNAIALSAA
# How it was run: as §1
# UCHL5 = molecular target: T5, UCHL5 (UniProt Q9Y5K5)
# T5 sequence (whole entry): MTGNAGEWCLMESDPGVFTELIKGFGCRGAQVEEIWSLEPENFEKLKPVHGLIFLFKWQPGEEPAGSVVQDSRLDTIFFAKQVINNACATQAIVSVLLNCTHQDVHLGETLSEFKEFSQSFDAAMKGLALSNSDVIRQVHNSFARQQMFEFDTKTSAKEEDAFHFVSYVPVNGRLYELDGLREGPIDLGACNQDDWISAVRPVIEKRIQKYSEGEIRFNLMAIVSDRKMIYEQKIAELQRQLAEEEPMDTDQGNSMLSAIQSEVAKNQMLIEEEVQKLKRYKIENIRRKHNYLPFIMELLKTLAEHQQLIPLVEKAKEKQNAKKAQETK
# How it was run: as §1
# USP10 = USP10 (UniProt Q14694)
# Sequence of USP10 (Q14694 whole entry): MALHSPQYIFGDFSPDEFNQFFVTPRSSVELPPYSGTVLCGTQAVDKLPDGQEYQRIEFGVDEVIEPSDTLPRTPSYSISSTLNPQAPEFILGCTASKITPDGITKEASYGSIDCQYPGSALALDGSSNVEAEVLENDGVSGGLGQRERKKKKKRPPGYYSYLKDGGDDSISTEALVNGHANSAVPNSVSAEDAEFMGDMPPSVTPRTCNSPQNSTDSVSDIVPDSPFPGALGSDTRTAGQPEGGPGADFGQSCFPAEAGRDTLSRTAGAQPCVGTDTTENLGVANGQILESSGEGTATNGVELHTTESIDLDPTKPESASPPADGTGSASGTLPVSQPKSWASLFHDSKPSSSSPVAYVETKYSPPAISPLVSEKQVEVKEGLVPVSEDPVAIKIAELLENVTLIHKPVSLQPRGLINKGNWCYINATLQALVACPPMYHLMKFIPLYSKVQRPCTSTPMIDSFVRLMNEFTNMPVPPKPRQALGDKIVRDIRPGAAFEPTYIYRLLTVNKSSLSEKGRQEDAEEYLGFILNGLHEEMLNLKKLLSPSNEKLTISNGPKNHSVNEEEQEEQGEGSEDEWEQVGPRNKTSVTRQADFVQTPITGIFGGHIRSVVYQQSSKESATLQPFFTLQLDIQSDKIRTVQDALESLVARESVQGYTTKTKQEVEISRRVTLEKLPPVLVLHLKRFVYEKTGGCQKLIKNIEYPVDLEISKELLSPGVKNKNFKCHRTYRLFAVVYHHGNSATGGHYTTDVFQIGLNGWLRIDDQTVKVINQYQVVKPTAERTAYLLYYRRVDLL
# How it was run: as §1
# USP15 = molecular target: T6, USP15 (UniProt Q9Y4E8)
# T6 sequence (whole entry): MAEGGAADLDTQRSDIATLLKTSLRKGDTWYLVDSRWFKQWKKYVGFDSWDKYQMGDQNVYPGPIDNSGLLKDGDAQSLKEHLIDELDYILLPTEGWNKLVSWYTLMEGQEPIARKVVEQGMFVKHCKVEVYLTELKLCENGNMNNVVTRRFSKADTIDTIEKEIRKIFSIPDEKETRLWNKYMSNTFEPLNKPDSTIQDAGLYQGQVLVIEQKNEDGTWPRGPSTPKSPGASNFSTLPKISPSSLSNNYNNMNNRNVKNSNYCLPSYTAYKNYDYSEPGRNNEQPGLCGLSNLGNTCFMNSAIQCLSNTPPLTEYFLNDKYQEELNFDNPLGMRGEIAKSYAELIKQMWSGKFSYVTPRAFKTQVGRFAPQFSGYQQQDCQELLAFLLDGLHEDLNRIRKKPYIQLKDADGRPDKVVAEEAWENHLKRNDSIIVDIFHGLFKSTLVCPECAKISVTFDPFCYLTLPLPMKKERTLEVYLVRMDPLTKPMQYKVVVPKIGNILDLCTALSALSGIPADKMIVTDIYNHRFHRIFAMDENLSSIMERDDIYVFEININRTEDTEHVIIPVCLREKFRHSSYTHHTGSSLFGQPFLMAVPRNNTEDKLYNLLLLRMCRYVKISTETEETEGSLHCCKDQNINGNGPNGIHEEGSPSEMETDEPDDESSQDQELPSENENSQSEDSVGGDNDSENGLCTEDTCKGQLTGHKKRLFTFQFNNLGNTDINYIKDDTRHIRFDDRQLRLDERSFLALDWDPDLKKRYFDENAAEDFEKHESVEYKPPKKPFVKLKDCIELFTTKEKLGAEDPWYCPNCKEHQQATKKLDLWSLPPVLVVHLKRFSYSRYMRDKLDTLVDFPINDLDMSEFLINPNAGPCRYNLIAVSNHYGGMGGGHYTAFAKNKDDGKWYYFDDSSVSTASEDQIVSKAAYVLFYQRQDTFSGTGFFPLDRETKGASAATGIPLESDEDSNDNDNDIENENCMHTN
# How it was run: as §1
# USP16 = USP16 (UniProt Q9Y5T5)
# Sequence of USP16 (Q9Y5T5 whole entry, looked up): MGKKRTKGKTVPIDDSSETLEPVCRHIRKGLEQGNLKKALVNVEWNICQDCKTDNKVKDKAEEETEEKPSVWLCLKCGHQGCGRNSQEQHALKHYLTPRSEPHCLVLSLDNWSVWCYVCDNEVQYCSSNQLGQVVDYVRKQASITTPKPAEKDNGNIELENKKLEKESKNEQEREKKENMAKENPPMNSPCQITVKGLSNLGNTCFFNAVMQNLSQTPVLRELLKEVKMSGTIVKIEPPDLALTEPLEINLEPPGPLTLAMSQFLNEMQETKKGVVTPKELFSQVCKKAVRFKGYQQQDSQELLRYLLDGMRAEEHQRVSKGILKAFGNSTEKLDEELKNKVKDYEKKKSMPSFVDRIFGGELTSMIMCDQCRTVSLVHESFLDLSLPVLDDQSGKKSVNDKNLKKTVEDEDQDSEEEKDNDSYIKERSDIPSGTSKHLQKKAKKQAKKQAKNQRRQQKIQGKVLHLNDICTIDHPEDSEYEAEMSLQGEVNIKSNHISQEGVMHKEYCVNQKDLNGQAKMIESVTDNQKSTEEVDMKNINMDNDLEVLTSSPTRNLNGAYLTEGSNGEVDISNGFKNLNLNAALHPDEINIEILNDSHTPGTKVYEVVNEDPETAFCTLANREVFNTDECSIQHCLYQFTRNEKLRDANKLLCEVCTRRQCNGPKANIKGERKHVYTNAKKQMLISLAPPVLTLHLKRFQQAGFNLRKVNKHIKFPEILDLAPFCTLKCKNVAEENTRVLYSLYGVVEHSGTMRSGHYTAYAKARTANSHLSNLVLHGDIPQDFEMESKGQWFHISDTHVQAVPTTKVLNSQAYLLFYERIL
# How it was run: as §1
smiles,measurement,setting,value
Cl.O=C(CCl)N1CCCC(c2ncc[nH]2)C1 (stereo not given),log2 ratio of Biotin-Ahx-Ub-VS probe labelling,OTUD6B,-0.0792
same,log2 ratio of Biotin-Ahx-Ub-VS probe labelling,OTUD7B,-0.245
same,log2 ratio of Biotin-Ahx-Ub-VS probe labelling,PRPF8,-0.138
same,log2 ratio of Biotin-Ahx-Ub-VS probe labelling,PSMD7,-0.217
same,log2 ratio of Biotin-Ahx-Ub-VS probe labelling,UCHL1,-1.49 (active)
same,log2 ratio of Biotin-Ahx-Ub-VS probe labelling,UCHL3,0.271
same,log2 ratio of Biotin-Ahx-Ub-VS probe labelling,UCHL5,-0.164
same,log2 ratio of Biotin-Ahx-Ub-VS probe labelling,USP10,-0.028
same,log2 ratio of Biotin-Ahx-Ub-VS probe labelling,USP15,-0.0525
same,log2 ratio of Biotin-Ahx-Ub-VS probe labelling,USP16,-0.216
